# High-throughput results (PubChem BioAssay)
# G9a inh: qHTS Assay for Inhibitors of Histone Lysine Methyltransferase G9a. Histone-lysine N-methyltransferase EHMT2 (Homo sapiens), Q96KQ7. G9a H3K9 monomethylation, AlphaScreen, 2 h. Potency, µM (doses to about 102 µM), without a hit: top-dose activity, negative = inhibition, most hits filed as inhibitors. 350,000 tested, 8.8% active. AID 504332, 2011; further: on the % scale 0 is the no-effect control and ±100 the full control effect; nearly all actives have a fitted effect of over 75% in size
#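 Readings reflect AlphaScreen signal from monomethyl-H3K9 antibody detection. HMT at 20 nM; substrate b-H3K9 500 nM; cofactor SAM 20 uM; 2 h RT reaction; compounds tested as titrations in qHTS with 15 min preincubation.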
# BAZ2B block: qHTS Assay for Inhibitors of BAZ2B | Bromodomain adjacent to zinc finger domain protein 2B (Homo sapiens), Q9UIF8 | AID 504333, 2011 | AlphaScreen BAZ2B-H3K14Ac peptide displacement | Potency, µM (doses to about 114 µM), inactives show at the top dose activity change, negative = inhibition, hits mostly inhibitors | 360,000 tested, 4.4% active; further: on the % scale 0 is the no-effect control and ±100 the full control effect; nearly all actives have a fitted effect of over 60% in size
#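 Protein-peptide AlphaScreen: BAZ2B 50 nM, b-H3K14Ac 50 nM, 1x PBS pH 7.4 + 0.01% Tween-20. Preincubation 30 min RT; cpd 30 min RT (top 110 uM); beads 20 min RT, light-protected.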
# JMJD2A Tudor inh: qHTS Assay for Inhibitors of JMJD2A-Tudor Domain | AlphaScreen JMJD2A-Tudor / H3K4me3 peptide binding | Potency, µM (top dose mostly 114 µM), for the others: at the top dose activity change, negative = inhibition, actives largely listed as inhibitors | 390,000 tested, 4.4% active | AID 504339, 2011; further: on the % scale 0 is the no-effect control and ±100 the full control effect; nearly all actives have a fitted effect of over 50% in size
# L3MBTL1 inh: qHTS Assay for the Inhibitors of L3MBTL1. Lethal(3)malignant brain tumor-like protein 1 (Homo sapiens), Q9Y468. AlphaScreen L3MBTL1–H3K9me1 peptide binding. Potency, µM (titrated, usually from 57.1 µM), without a hit: at the top dose activity, negative = inhibition, most hits filed as inhibitors. 230,000 tested, 0.66% active; further: on the % scale 0 is the no-effect control and ±100 the full control effect; nearly all actives have a fitted effect of over 60% in size
#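 Read-out is AlphaScreen signal from streptavidin donor and nickel chelate acceptor beads (10 ug/mL final each) bridging L3MBTL1 (50 nM) and biotinylated K9-monomethylated H3(1-15) peptide (75 nM), after 30 min compound exposure at room temperature.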
# HP1b chromo inh: HTS for Inhibitors of HP1-beta Chromodomain Interactions with Methylated Histone Tails | 390,000 tested, 0.56% active | AlphaScreen HP1-beta / biotin-H3K9me3 peptide binding | Potency, µM (titrated, usually from 114 µM), for the others: top-dose activity change, negative = inhibition, actives largely listed as inhibitors | AID 540317, 2011 | Chromobox protein homolog 1 (Homo sapiens), P83916; further: nearly all actives have a fitted effect of over 70% in size
#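 Compound inhibition of the preformed complex between 50 nM HP1-beta and 50 nM biotinylated H3K9me3 peptide was read by AlphaScreen. Buffer was PBS pH 7.4 with 0.01% Tween-20. Incubations ran 30 min at room temperature, with 10 ug/mL donor/acceptor beads.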
# Starred values were filed as active, the others as inactive; ? = inconclusive; / = no result given; ! = a repeat was not active; [ ] = dose if it differs, or a comment. An excerpt weighted towards active compounds, which were near 11% of everything screened. The call rests on the fitted dose curve; in most records, active means well fitted inhibition curve with a large enough effect; inconclusive means small, poorly fitted or top-dose-only effect; inactive means no such curve, though single readings can be large or run the other way. Potency means the concentration at half of the fitted maximal effect.
SMILES,G9a inh,BAZ2B block,JMJD2A Tudor inh,L3MBTL1 inh,HP1b chromo inh
COc1ccc(N(CC(C)C)S(=O)(=O)c2nnc(NC(=O)c3cccs3)s2)cc1,2%[59 µM],30%,31%,/,80%
Cn1cc(/C=N/NC(N)=S)c2ccccc21,-12%[59 µM],-32%,-25%,-6%,23%
Cc1oc2cc3oc(=O)c(CCC(=O)N4C[C@H]5C[C@@H](C4)c4cccc(=O)n4C5)c(C)c3cc2c1C,15%,-6%,-17%,2%,30%
COc1cccc(C(=O)N(Cc2ccc(N(C)C)cc2)Cc2ccco2)c1,13µM*,22µM*,40µM*,/,?
CCSc1nnc(CNC(=O)C23CC4CC(CC(C4)C2)C3)n1Cc1ccccc1,32µM*,6%,?,5%,42%
COc1ccc(CCNC(=O)CSC(=O)c2ccccc2)cc1OC,18µM*,-15%,-13%,6%,-22%
C=CCn1c(-c2cccc(OCC)c2)n[nH]c1=S,8.9µM*,-9%,22µM*,6%,38%
Brc1ccc2nc(-c3ccccc3)c(Nc3ccc4c(c3)OCO4)n2c1,-7%[59 µM],3%,3%,/,38%
O=C(O)c1ccccc1OC1=NS(=O)(=O)c2ccccc21,/,/,79µM*,/,/
Cc1ccc(Nc2nnc(SCC(=O)NCCN3C(=O)CSC3=O)s2)cc1C,28µM*,4%,-8%,-10%,23%
Cc1nn(-c2ccccc2)c2c1cc1c(=O)n(C)c(=O)nc-1n2-c1ccccc1F,32µM*,6%,-1%,15%,46%
COc1ccccc1CNS(=O)(=O)N(C)C,10%[59 µM],-2%,50µM*,2%,-10%
O=[N+]([O-])c1ccccc1CN1CCN(Cc2ccccn2)CC1,4µM*,50µM*,0.79µM*,/,-10%
CCn1c(=O)c2c(nc(SCC(=O)Nc3ccccc3)n2C)n(C)c1=O,25%[59 µM],3%,0%,/,57%
O=C(NCC(O)CN1CCOCC1)c1ccc([N+](=O)[O-])cc1 (centres undefined),-5%,-10%,-12%,6%[11.4 µM],54%
Cn1cnnc1SCC(=O)c1cc2ccccc2o1,?,-39%,-8%,-5%,62%
Cc1ccc(-n2c(COc3cccc(C)c3)n[nH]c2=S)cc1,4.5µM*,-30%,-21%,-15%,45%
CCCN1CNc2c(c(=O)[nH]c(=S)n2CCc2cc(C)ccc2C)C1,/,/,-20%,/,22%
CCN(CC)c1ccc(-c2nnc(SCC(=O)N(CCOC)c3c(N)n(CC(C)C)c(=O)[nH]c3=O)o2)cc1,-51%,-34%,-12%,-5%,3%
CC1CCN(CC[C@H]2CCCN2S(=O)(=O)c2cccc(O)c2)CC1,25µM*!,4%,-14%,10%,53%
Cc1ccc(-n2c(=O)c3c(c4cc(C)ccc4n3C)n(CC(=O)Nc3ccc(F)cc3)c2=O)cc1,-17%[59 µM],-9%,-17%,/,-15%
COc1ccc(CNc2ccc3c(c2)ncn3C)cc1OC,40µM*,-22%,-25%,3%,36%
Cc1onc(-c2ccccc2)c1C(=O)Nc1nnc(C(C)C)s1,/,-10%,-15%,/,23%
CCCCc1ccc(/C=C2\C(=O)c3ccccc3C(O)=C2C(=O)OCC)cc1,6.3µM*,22µM*,/,-20%,/
Cc1cccc(-n2c(SCC(=O)Nc3ccccc3C)nc3c(oc4ccccc43)c2=O)c1,-4%[59 µM],1%,4%,/,28%
SMILES,G9a inh,BAZ2B block,JMJD2A Tudor inh,L3MBTL1 inh,HP1b chromo inh
CCOC(=O)c1c2c3c(c(Cl)ccc3[nH]c1=O)C(=O)c1ccccc1-2,?,32µM*,-24%,-25%,4%
COc1ccc(N2CCN(c3nccs3)CC2)cc1,50µM*,-38%,?,/,-10%
CCN1CCN(C(=S)c2ccc(OC)cc2)CC1,11µM*,-2%,-25%,0%,-14%
CCOC(=O)c1c(NC(=S)Nc2ccccc2)sc2c1CCCCC2,?,-22%,-13%,-4%,-10%
Cc1ccccc1OC1=NS(=O)(=O)c2ccccc21,?,-32%,?,3%,14%
CCOC(=O)c1c(=O)n(O)c2ccc(OC)cc2[n+]1[O-],50µM*,?,50µM*,/,3%
COc1ccc(OC)c(NC(=O)CCNS(=O)(=O)c2cccc3nonc23)c1,?,-4%,5%,/,10%
O=S(=O)(/N=C(/NC(=S)Nc1ccccc1)c1ccccc1)c1ccc(Cl)cc1,11µM*,-23%,-31%,/,?
CCOc1cccc(-c2c(C(=O)N/N=C/c3ccoc3)nnn2-c2nonc2N)c1,54%,79µM*,25µM*,/,-17%
CC(=O)N(c1ccc(Cl)cc1)C1SC(=O)N(c2ccccc2)C1=O (centres undefined),/,/,-13%,/,34%
Cc1cc(=O)n2nc(N3CCC(C(=O)Nc4ccc(Br)c(C)c4)CC3)sc2n1,21%[59 µM],1%,-4%,/,37%
COc1ccc(O[C@H]2C=C[C@@H](c3ccccc3)O[C@@H]2CO/N=C(\C)CCC(=O)OC[C@H]2O[C@H](c3ccccc3)C=C[C@@H]2Oc2ccc(OC)cc2)cc1,45µM*,?,/,-11%,/
CCN(CC)CCCNC1=C(Cl)C(=O)c2ccccc2C1=O,?,-26%,-30%,-25%,-15%
O=C1OC(c2ccc(Cl)cc2)=N/C1=C\C=C\c1ccco1,14µM*,/,?,?,-10%
O=C(O)/C=C/C(=O)Nc1ccccc1-c1ccccc1NC(=O)/C=C/C(=O)O,10µM*,-1%,79µM*,-13%,33%
CC(C)c1ccc(NC(=O)C2CCCCN2S(=O)(=O)c2ccccc2)cc1 (centres undefined),4%[2.33 µM],0%,2%,5%,57%
CCCCOc1ccc(S(=O)(=O)NCc2csc(-c3ccc(OC)cc3)n2)cc1,7%[59 µM],5%,-7%,/,55%
COc1ccc(-c2cn3c4c(sc3n2)CCCC4)cc1,50µM*,?,12%,/,28%
Oc1ccc(/C=N/NC(=S)Nc2cccnc2)cc1O,?,?,-32%,11µM*,?
CCn1nc(C)c(CNC(=O)c2ccc(OC3CCN(Cc4ccccn4)CC3)cc2)c1C,-5%,79µM*,-10%,/,11%
COc1ccc(N2CCN(Cc3nc4c(c(=O)[nH]c(=O)n4C)n3CC(C)C)CC2)cc1,25µM*,-38%,-19%,/,29%
CCC(C)c1ccccc1N1CC(C(=O)NCCCn2nc(C)cc2C)CC1=O (centres undefined),14%[2.33 µM],8%,2%,1%,23%
